Activity calls are given as the source filed them. The calls were made as follows: active = hit-call score of the fitted dose curve at least 0.9, where 1 is the maximum; inactive = score below 0.9.

Read-out in test [1]: Monokine induced gamma interferon (MIG), CXCL9 (gene 4283)
Nature of the test: BSK_hDFCGF_MIG: BioMAP Diversity Plus: hDFCGF Assay for Monokine induced gamma interferon (MIG) Biomarker Activity (AID 2283063). The settings on record: primary human foreskin fibroblasts; actives raise or lower the signal. An outline of the steps:
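Fibroblasts (human foreskin, primary) dosed, 24 h, MIG by ELISA; fit bidirectional vs DMSO.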

Read-out in test [2]: Vascular cell adhesion molecule 1 (VCAM1), VCAM1 (gene 7412)
Nature of the test: BSK_hDFCGF_VCAM1: BioMAP Diversity Plus: hDFCGF Assay for Vascular cell adhesion molecule 1 (VCAM1) Biomarker Activity (AID 2283065). The following applies: primary human foreskin fibroblasts; actives raise or lower the signal. An outline of the steps:
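ELISA read-out of VCAM-1 on human skin fibroblasts, 24 h post-dose; gain or loss of signal fitted bidirectionally against DMSO baseline.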

Read-out in test [3]: Plasminogen activator inhibitor-1 (PAI1), SERPINE1 (gene 5054)
Nature of the test: BSK_hDFCGF_PAI1: BioMAP Diversity Plus: hDFCGF Assay for Plasminogen activator inhibitor-1 (PAI1) Biomarker Activity (AID 2283066). The following applies: primary human foreskin fibroblasts; actives raise or lower the signal. An outline of the steps:
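Primary dermal fibroblasts (human foreskin), hDFCGF system; compound 24 h; PAI-1 by ELISA; bidirectional fit vs DMSO control.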

Read-out in test [4]: Intercellular Adhesion Molecule 1 (ICAM1), ICAM1 (gene 3383)
Nature of the test: BSK_KF3CT_ICAM1: BioMAP Diversity Plus: KF3CT Assay for Intercellular Adhesion Molecule 1 (ICAM1) Biomarker Activity (AID 2283067). The following applies: primary human keratinocytes with fibroblasts; actives raise or lower the signal. A digest of the protocol: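 ELISA readout of ICAM-1; KF3CT human skin co-culture (keratinocytes + foreskin fibroblasts), 24 h post-dose; gain/loss fit vs DMSO baseline.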

Read-out in test [5]: Interferon-gamma inducible Protein 10 (IP10), CXCL10 (gene 3627)
Put plainly: BSK_KF3CT_IP10: BioMAP Diversity Plus: KF3CT Assay for Interferon-gamma inducible Protein 10 (IP10) Biomarker Activity (AID 2283068). The settings on record: primary human keratinocytes with fibroblasts; actives raise or lower the signal. A digest of the protocol:
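ELISA read-out of IP-10 after 24 h chemical dosing of human skin primary co-culture (keratinocytes, foreskin fibroblasts). Gain or loss of signal relative to DMSO, bidirectional curve fit.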

A short description of test [6]: BSK_KF3CT_SRB: Viability Assessment in the BioMAP Diversity Plus: KF3CT Assay (AID 2283069).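 Also: total protein by sulforhodamine B staining as a cytotoxicity measure; read 24 h after compound addition.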 The settings on record: primary human keratinocytes with fibroblasts. A digest of the protocol: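 Human keratinocyte and foreskin fibroblast co-culture exposed to chemical for 24 h. Total protein measured in parallel cultures by 0.1% sulforhodamine B staining after 10% TCA fixation, read at 560 nm; bidirectional fit relative to DMSO.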

Read-out in test [7]: Interleukin-1 alpha (IL1a), IL1A (gene 3552)
Put plainly: BSK_KF3CT_IL1a: BioMAP Diversity Plus: KF3CT Assay for Interleukin-1 alpha (IL1a) Biomarker Activity (AID 2283070). The following applies: primary human keratinocytes with fibroblasts; actives raise or lower the signal. A digest of the protocol: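 Primary human keratinocyte plus foreskin fibroblast co-culture, dosed and measured at 24 h in 96-well plates. IL-1a level quantified by ELISA; bidirectional fit relative to DMSO.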

Read-out in test [8]: TIMP metallopeptidase inhibitor 2 (TIMP2), TIMP2 (gene 7077)
Put plainly: BSK_KF3CT_TIMP2: BioMAP Diversity Plus: KF3CT Assay for TIMP metallopeptidase inhibitor 2 (TIMP2) Biomarker Activity (AID 2283071). The settings on record: primary human keratinocytes with fibroblasts; actives raise or lower the signal. An outline of the steps:
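Cells: human keratinocytes co-cultured with foreskin fibroblasts. Treat with chemical, 24 h. Measure TIMP-2 by ELISA; fit curves bidirectionally vs DMSO baseline.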

Read-out in test [9]: Transforming growth factor beta 1 (TGFb1), TGFB1 (gene 7040)
Nature of the test: BSK_KF3CT_TGFb1: BioMAP Diversity Plus: KF3CT Assay for Transforming growth factor beta 1 (TGFb1) Biomarker Activity (AID 2283072). The following applies: primary human keratinocytes with fibroblasts; actives raise or lower the signal. A digest of the protocol: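 Primary human skin cells (keratinocytes, foreskin fibroblasts) were co-cultured, exposed to test chemical and sampled at 24 h. TGF-b1 levels were measured by ELISA and fitted bidirectionally relative to DMSO.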

Read-out in test [10]: C-C motif chemokine 2 (Homo sapiens) (UniProt P13500)
Nature of the test: BSK_KF3CT_MCP1: BioMAP Diversity Plus: KF3CT Assay for Monocyte Chemoattractant Protein 1 (MCP1/CCL2) Biomarker Activity (AID 2283073). The following applies: primary human keratinocytes with fibroblasts; actives raise or lower the signal. An outline of the steps:
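KF3CT skin co-culture (keratinocytes/foreskin fibroblasts), 24 h post-dose; MCP-1 by ELISA; gain/loss of signal fit bidirectionally vs DMSO baseline.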

Read-out in test [11]: Matrix Metallopeptidase 9 (MMP9), MMP9 (gene 4318)
Put plainly: BSK_KF3CT_MMP9: BioMAP Diversity Plus: KF3CT Assay for Matrix Metallopeptidase 9 (MMP9) Biomarker Activity (AID 2283074). The following applies: primary human keratinocytes with fibroblasts; actives raise or lower the signal. An outline of the steps:
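Human keratinocyte and foreskin fibroblast co-culture exposed to chemicals for 24 h; MMP9 biomarker measured by ELISA, bidirectional fitting relative to DMSO; cytotoxicity tracked by SRB total protein staining in parallel cultures.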

Read-out in test [12]: urokinase plasminogen activator (uPA), PLAU (gene 5328)
Put plainly: BSK_KF3CT_uPA: BioMAP Diversity Plus: KF3CT Assay for urokinase plasminogen activator (uPA) Biomarker Activity (AID 2283075). The following applies: primary human keratinocytes with fibroblasts; actives raise or lower the signal. An outline of the steps:
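Primary human keratinocyte/foreskin fibroblast co-culture exposed to chemical; uPA measured by ELISA at 24 h. Bidirectional fit versus DMSO, with parallel SRB total-protein staining for cytotoxicity.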

Read-out in test [13]: CD40, CD40 (gene 958)
Put plainly: BSK_LPS_CD40: BioMAP Diversity Plus: LPS Assay for CD40 Biomarker Activity (AID 2283076). The settings on record: primary human HUVEC with PBMC; actives raise or lower the signal. A digest of the protocol: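 ELISA readout of CD40 in HUVEC/PBMC co-culture (BSK_LPS system), 24 h post-dosing; bidirectional curve fit, DMSO baseline; parallel SRB total-protein staining for cytotoxicity.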

Read-out in test [14]: E-selectin (Homo sapiens) (UniProt P16581)
Nature of the test: BSK_LPS_Eselectin: BioMAP Diversity Plus: LPS Assay for Eselectin Biomarker Activity (AID 2283077). The settings on record: primary human HUVEC with PBMC; actives raise or lower the signal. A digest of the protocol: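 ELISA readout of E-selectin, 24 h post-dose, HUVEC + PBMC co-culture (LPS system). Gain or loss of signal vs DMSO baseline, bidirectional fit.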

Read-out in test [15]: Interleukin-8 (IL8), CXCL8 (gene 3576)
Nature of the test: BSK_LPS_IL8: BioMAP Diversity Plus: LPS Assay for Interleukin-8 (IL8) Biomarker Activity (AID 2283078). The settings on record: primary human HUVEC with PBMC; actives raise or lower the signal. A digest of the protocol:
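HUVEC + PBMC co-culture, LPS-activated; test chemicals dosed, IL-8 read by ELISA at 24 h. Bidirectional curve fit vs DMSO baseline (gain or loss of signal).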

Test [16] can be described thus: BSK_LPS_SRB: Viability Assessment in the BioMAP Diversity Plus: LPS Assay (AID 2283079).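 Also: total protein by sulforhodamine B absorbance as a cytotoxicity measure; measured one day after compound addition; fitted in both directions against DMSO so loss or gain of signal counts.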 The following applies: primary human HUVEC with PBMC. A digest of the protocol: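 HUVEC + PBMC co-culture, LPS-stimulated; compound 24 h. 10% TCA fix, 0.1% SRB stain, A560. Bidirectional fit vs DMSO.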
Read-out in test [17]: Interleukin-1 alpha (IL1a), IL1A (gene 3552)
Nature of the test: BSK_LPS_IL1a: BioMAP Diversity Plus: LPS Assay for Interleukin-1 alpha (IL1a) Biomarker Activity (AID 2283080). The following applies: primary human HUVEC with PBMC; actives raise or lower the signal. A digest of the protocol:
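HUVEC/PBMC co-culture, LPS system; 24 h after dosing; IL-1a by ELISA; gain or loss of signal fitted bidirectionally vs DMSO baseline.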

Read-out in test [18]: Monocyte Chemoattractant Protein-1 (MCP1), CCL2 (gene 6347)
Put plainly: BSK_LPS_MCP1: BioMAP Diversity Plus: LPS Assay for Monocyte Chemoattractant Protein-1 (MCP1) Biomarker Activity (AID 2283081). The settings on record: primary human HUVEC with PBMC; actives raise or lower the signal. A digest of the protocol:
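ELISA read-out of MCP-1 after 24 h chemical dosing of a human umbilical vein endothelial cell/peripheral blood mononuclear cell co-culture stimulated with LPS. Gain or loss of signal fitted relative to DMSO controls.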

Test [19] in a line: BSK_LPS_PGE2: BioMAP Diversity Plus: LPS Assay for Prostaglandin E2 (PGE2) Biomarker Activity (AID 2283082). The following applies: primary human HUVEC with PBMC; actives raise or lower the signal. A digest of the protocol: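 LPS-activated HUVEC/PBMC co-culture; cmpd dosed, 24 h; PGE2 by ELISA; bidirectional fit vs DMSO; SRB (0.1%, TCA-fixed, 560 nm) in parallel plates for overt cytotox.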

Chain of E-selectin (Homo sapiens) (P16581 whole entry, looked up): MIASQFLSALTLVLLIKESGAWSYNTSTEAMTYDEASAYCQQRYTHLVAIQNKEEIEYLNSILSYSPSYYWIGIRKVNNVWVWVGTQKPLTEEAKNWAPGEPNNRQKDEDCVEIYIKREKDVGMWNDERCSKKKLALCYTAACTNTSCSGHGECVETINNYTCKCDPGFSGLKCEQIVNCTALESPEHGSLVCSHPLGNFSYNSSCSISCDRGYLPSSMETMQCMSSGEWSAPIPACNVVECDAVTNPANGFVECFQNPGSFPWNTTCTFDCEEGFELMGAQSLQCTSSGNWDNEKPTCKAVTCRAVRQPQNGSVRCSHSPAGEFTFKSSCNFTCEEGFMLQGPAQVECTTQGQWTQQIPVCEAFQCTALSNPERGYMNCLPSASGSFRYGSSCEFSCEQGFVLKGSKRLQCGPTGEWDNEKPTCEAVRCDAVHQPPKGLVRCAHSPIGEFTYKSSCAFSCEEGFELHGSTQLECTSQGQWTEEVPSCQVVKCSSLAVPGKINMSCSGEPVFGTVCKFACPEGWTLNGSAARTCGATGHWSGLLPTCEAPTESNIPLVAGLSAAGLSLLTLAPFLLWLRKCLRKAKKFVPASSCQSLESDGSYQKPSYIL

Turning to `CC(C)=CCCC(C)CCO` (configuration not stated), the result in [1], in test [2], in [3], in test [4], in [5] and in test [6] was inactive. In addition, the outcome in [7], in test [8], in test [9], in test [10], in test [11] and in [12] was inactive. Further, the result in test [13], in [14], in [15], in test [16], in [17] and in test [18] was inactive.
Take `COC(=O)c1c(Cl)c(Cl)c(C(=O)OC)c(Cl)c1Cl`: the outcome in test [1], in [2], in test [3], in test [4], in [5] and in test [6] was inactive. For the same compound, the result in [7], in [8], in [9], in test [10], in [11] and in test [12] was inactive. For the same compound, the result in [15], in [16], in test [17] and in test [19] was inactive. Also, in test [13], the AC50 was 11.4 µM (active).
In the case of `C=CC(=C)CCC=C(C)C`, the outcome in test [1], in test [2], in test [4], in test [5], in test [6] and in [8] was inactive. The outcome in test [9], in test [10], in test [11], in test [12], in test [13] and in test [15] was inactive. The result in test [16], in test [17], in test [18] and in [19] was inactive.
With `CC(=O)c1ccc2c(c1)[C@H](NC(=O)c1ccc(F)cc1)[C@@H](O)C(C)(C)O2`, the result in test [1], in test [2], in [4], in [5], in test [6] and in [7] was inactive. The outcome in test [8], in test [9], in test [10], in [11], in test [12] and in [13] was inactive. The result in test [15], in test [16], in test [17] and in test [18] was inactive.
Regarding `COCCOCCOCCOC`, the outcome in test [1], in test [2], in test [4], in test [5], in test [6] and in [8] was inactive. Also, the outcome in test [9], in test [10], in test [11], in [12], in [13] and in test [14] was inactive. Moreover, the result in test [15], in test [16] and in test [17] was inactive.

One may read the AC50 as the concentration at which the activity in the assay is half-maximal.

These data come from PubChem BioAssay (EPA / NIEHS).
